Reference: PubChem BioAssay AID703 (NMMLSC, 2007)
Unmarked numbers belong to inactive results. How the calls were made is not given here.

Target: Integrin alpha-4 (Homo sapiens) (UniProt P13612)
Experiment: enhancers of LDV-FITC binding to VLA-4, dose response, cell-based, flow cytometry (AID 703)
Details: Jurkat cells, stronger effect = higher value

Chain of Integrin alpha-4 (Homo sapiens) (P13612 whole entry, looked up): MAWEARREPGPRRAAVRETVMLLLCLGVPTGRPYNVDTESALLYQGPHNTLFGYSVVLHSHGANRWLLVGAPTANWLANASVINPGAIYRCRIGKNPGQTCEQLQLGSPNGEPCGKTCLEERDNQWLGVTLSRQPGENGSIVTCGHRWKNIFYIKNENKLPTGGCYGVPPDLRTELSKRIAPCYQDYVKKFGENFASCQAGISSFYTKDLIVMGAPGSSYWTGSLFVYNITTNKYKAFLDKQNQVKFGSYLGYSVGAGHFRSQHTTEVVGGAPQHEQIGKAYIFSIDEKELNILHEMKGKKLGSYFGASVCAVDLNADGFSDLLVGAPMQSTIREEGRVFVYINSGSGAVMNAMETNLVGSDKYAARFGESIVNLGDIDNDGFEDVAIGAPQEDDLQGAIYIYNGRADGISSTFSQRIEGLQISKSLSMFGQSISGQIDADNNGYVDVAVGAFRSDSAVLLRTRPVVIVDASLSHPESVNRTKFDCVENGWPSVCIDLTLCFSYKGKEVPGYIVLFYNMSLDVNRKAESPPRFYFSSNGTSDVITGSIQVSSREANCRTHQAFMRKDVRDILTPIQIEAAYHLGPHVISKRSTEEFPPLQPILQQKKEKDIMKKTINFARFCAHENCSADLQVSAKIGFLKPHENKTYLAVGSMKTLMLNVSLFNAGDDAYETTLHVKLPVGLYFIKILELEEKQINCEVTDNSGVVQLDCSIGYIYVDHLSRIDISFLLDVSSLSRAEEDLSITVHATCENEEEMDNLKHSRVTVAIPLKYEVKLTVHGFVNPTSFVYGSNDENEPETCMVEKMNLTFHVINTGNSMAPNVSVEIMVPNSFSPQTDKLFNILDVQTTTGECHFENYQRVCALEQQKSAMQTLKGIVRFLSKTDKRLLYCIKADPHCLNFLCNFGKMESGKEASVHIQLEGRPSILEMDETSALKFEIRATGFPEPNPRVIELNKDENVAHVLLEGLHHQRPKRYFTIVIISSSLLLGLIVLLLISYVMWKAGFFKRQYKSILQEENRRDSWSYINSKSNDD

With `O=c1c2ccccc2[se]n1-c1ccccc1` the activation at 0 C was 0.
